Assay results as given in the supplement of paper PMC6555819.

Experiments:
Experiment in all cases: PBM binding z-score (relative to random genomic background probes); higher = stronger binding; sequences stand for … in GC…GCGATTGACAGCGTAGAATGAAGG
[1] = system: RARb homodimer (NR concentration 270 nM)
How it was run: (§1)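 Ligand-free nuclear receptor dimers were applied to custom Agilent 4×180K protein-binding microarrays whose double-stranded probes carried direct-repeat seeds, single-nucleotide variants, half-site ablations and random human genomic background sequences in 34-nt variable regions. Incubation lasted 1 h. Binding z-scores were computed against the random background probes from regression-normalized fluorescence.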

[2] = system: RARg:RXRa (NR concentration 270 nM, RXRa partner concentration 90 nM)
How it was run: as §1

[3] = system: RARg homodimer (NR concentration 270 nM)
How it was run: as §1

[4] = system: RXRa DBDmut IVT, anti-RXR (DBD mutation: RXRa K156A/R161A, NR concentration 90 nM)
How it was run: as §1

[5] = system: RXRa homodimer (NR concentration 180 nM)
How it was run: as §1

[6] = system: THRa:RXRa (NR concentration 90 nM, RXRa partner concentration 90 nM)
How it was run: as §1

[7] = system: THRa homodimer (NR concentration 90 nM)
How it was run: as §1

[8] = system: VDR:RXRa (NR concentration 270 nM, RXRa partner concentration 90 nM)
How it was run: as §1

[9] = system: VDR homodimer (NR concentration 270 nM)
How it was run: as §1

Work on CGTCCAAGTTCAGCAGGTCAGTGAAAGCGACGTG yielded a PBM binding z-score [1] of 3.8, a PBM binding z-score [2] of 3.81 and a PBM binding z-score [3] of 3.65. It also gave a PBM binding z-score [4] of 3.67, a PBM binding z-score [5] of 2.52 and a PBM binding z-score [6] of 1.96. The PBM binding z-score [7] was 0.713, the PBM binding z-score [8] was 2.86 and the PBM binding z-score [9] was 3.65.
CCTAGTTGGTCCGGAGGTCACACACCGGATATGA showed a PBM binding z-score [1] of 3.85, a PBM binding z-score [2] of 4.35 and a PBM binding z-score [3] of 3.68. For the same sequence, the PBM binding z-score [4] was 0.525, the PBM binding z-score [5] was 4.56 and the PBM binding z-score [6] was 3.62. For the same sequence, the PBM binding z-score [7] was 2.86, the PBM binding z-score [8] was 3.77 and the PBM binding z-score [9] was 2.79.
Sequence CGAACTCGGTCAAGGACAGTGAATCTCCGCACGC has a PBM binding z-score [1] of 1.7, a PBM binding z-score [2] of 1.95 and a PBM binding z-score [3] of 2.98. The PBM binding z-score [4] was 0.656, the PBM binding z-score [5] was 0.345 and the PBM binding z-score [6] was 2.15. It also gave a PBM binding z-score [7] of 1.37, a PBM binding z-score [8] of 0.0619 and a PBM binding z-score [9] of 0.261.
With TCGAGTAGGTTAGGGGCTTTCAGAATGGCGTCGA the PBM binding z-score [1] was 0.146, the PBM binding z-score [2] was -0.192 and the PBM binding z-score [3] was -0.707. The PBM binding z-score [4] was 0.128, the PBM binding z-score [5] was 0.00359 and the PBM binding z-score [6] was -0.109. It also gave a PBM binding z-score [7] of 0.122, a PBM binding z-score [8] of -0.3 and a PBM binding z-score [9] of -0.301.
CGTCAAAGTACAACTAAGGTAACGTAAAGCACGC showed a PBM binding z-score [1] of 1.16, a PBM binding z-score [2] of 1.03 and a PBM binding z-score [3] of 1.21. It also gave a PBM binding z-score [4] of 0.971, a PBM binding z-score [5] of 0.543 and a PBM binding z-score [6] of 3.77. For the same sequence, the PBM binding z-score [7] was 1.62, the PBM binding z-score [8] was 0.523 and the PBM binding z-score [9] was 0.523.
AGAATGAGGTTACAAAAGATCAGGGAAACGCTTG was tested, and the PBM binding z-score [1] was 0.449, the PBM binding z-score [2] was 1.86 and the PBM binding z-score [3] was 1.58. The PBM binding z-score [4] was 1.16, the PBM binding z-score [5] was 2.44 and the PBM binding z-score [6] was 2.6. It also gave a PBM binding z-score [7] of -0.0281, a PBM binding z-score [8] of 1.24 and a PBM binding z-score [9] of 0.342.
With TATACAGGGTCAAAGGCTAGAGTACGAATGTCGA the PBM binding z-score [1] was 3.57, the PBM binding z-score [2] was 5.5 and the PBM binding z-score [3] was 5.45. For the same sequence, the PBM binding z-score [4] was 2.73, the PBM binding z-score [5] was 6.82 and the PBM binding z-score [6] was 3.44. The PBM binding z-score [7] was 1.01, the PBM binding z-score [8] was 4.8 and the PBM binding z-score [9] was 3.25.
CCCATTAGTTGACCATAAGGGCAACCGAAGCTCG gave a PBM binding z-score [1] of 2.53, a PBM binding z-score [2] of 1.4 and a PBM binding z-score [3] of 0.963. It also gave a PBM binding z-score [4] of 0.208, a PBM binding z-score [5] of 0.666 and a PBM binding z-score [6] of 2.07. The PBM binding z-score [7] was 1.89, the PBM binding z-score [8] was 0.855 and the PBM binding z-score [9] was 1.05.
Sequence TTACCAAGATGAGCTGAGGTCGTTGATCCAACTC has a PBM binding z-score [1] of 0.571, a PBM binding z-score [2] of 0.267 and a PBM binding z-score [3] of -0.226. It also gave a PBM binding z-score [4] of 0.162, a PBM binding z-score [5] of 0.858 and a PBM binding z-score [6] of 2.68. For the same sequence, the PBM binding z-score [7] was 1.56, the PBM binding z-score [8] was 1.35 and the PBM binding z-score [9] was 2.02.
For TCTTGTAGATCAAGCAGGTTAAGAACGCCTGAGT, the PBM binding z-score [1] was 0.231, the PBM binding z-score [2] was 0.0271 and the PBM binding z-score [3] was -0.224. It also gave a PBM binding z-score [4] of 0.465, a PBM binding z-score [5] of 0.465 and a PBM binding z-score [6] of 0.437. The PBM binding z-score [7] was -0.161, the PBM binding z-score [8] was 0.768 and the PBM binding z-score [9] was 0.189.
GCTATTAGTTGACAGGGCAACCGAATGATTCTCG gave a PBM binding z-score [1] of 0.837, a PBM binding z-score [2] of 0.251 and a PBM binding z-score [3] of 0.693. For the same sequence, the PBM binding z-score [4] was 0.605, the PBM binding z-score [5] was 0.324 and the PBM binding z-score [6] was -0.129. It also gave a PBM binding z-score [7] of -0.0185, a PBM binding z-score [8] of -0.414 and a PBM binding z-score [9] of -0.0905.
CCCTACGGGTCACTGACAGGTTATAGCATTTGGA showed a PBM binding z-score [1] of 3.42, a PBM binding z-score [2] of 5.77 and a PBM binding z-score [3] of 4.37. The PBM binding z-score [4] was 0.859, the PBM binding z-score [5] was 4.97 and the PBM binding z-score [6] was 2.93. It also gave a PBM binding z-score [7] of 0.405, a PBM binding z-score [8] of 3.56 and a PBM binding z-score [9] of 1.07.
CCGACTGGAGCAGAAAGGTTACCATACCATCCGG was tested, and the PBM binding z-score [1] was 2.03, the PBM binding z-score [2] was 1.32 and the PBM binding z-score [3] was 0.946. It also gave a PBM binding z-score [4] of -0.179, a PBM binding z-score [5] of 1.8 and a PBM binding z-score [6] of 0.977. For the same sequence, the PBM binding z-score [7] was -0.2, the PBM binding z-score [8] was 0.564 and the PBM binding z-score [9] was 0.282.
